# According to the supplement of paper PMC6555819:
# Key:
# Experiment in all cases: PBM binding z-score (relative to random genomic background probes); higher = stronger binding; sequences stand for … in GC…GCGATTGACAGCGTAGAATGAAGG
# [1] = system: PPARg:RXRa DBDmut IVT, anti-RXR (DBD mutation: RXRa K156A/R161A, NR concentration 270 nM, RXRa partner concentration 90 nM)
# Summary of the method: (§1)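 Custom Agilent 4×180K protein-binding microarrays carried double-stranded probes, each with a 34-nt variable region. These regions held direct-repeat seeds, single-nucleotide variants, half-site ablations and random human genomic background sequences. Ligand-free nuclear receptor dimers were incubated on the arrays for 1 h, antibodies against each partner (one per run) detected binding, and scanned fluorescence was regression-normalized. Binding z-scores take the random background probes as reference.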
# [2] = system: PPARg:RXRa IVT, anti-PPARg (NR concentration 270 nM, RXRa partner concentration 90 nM)
# Summary of the method: as §1
# [3] = system: PPARg DBDmut:RXRa IVT, anti-PPARg (DBD mutation: PPARg1 K132A/R137A, NR concentration 270 nM, RXRa partner concentration 90 nM)
# Summary of the method: as §1
# [4] = system: PPARg DBDmut IVT, anti-PPARg (DBD mutation: PPARg1 K132A/R137A, NR concentration 270 nM)
# Summary of the method: as §1
# [5] = system: PPARg homodimer (NR concentration 180 nM)
# Summary of the method: as §1
# [6] = system: PXR:RXRa (NR concentration 270 nM, RXRa partner concentration 90 nM)
# Summary of the method: as §1
# [7] = system: PXR homodimer (NR concentration 270 nM)
# Summary of the method: as §1
# [8] = system: RARa:RXR (NR concentration 270 nM, RXRa partner concentration 90 nM)
# Summary of the method: as §1
# [9] = system: RARa homodimer (NR concentration 270 nM)
# Summary of the method: as §1
# [10] = system: RARb:RXRa (NR concentration 270 nM, RXRa partner concentration 90 nM)
# Summary of the method: as §1
# [11] = system: RARb homodimer (NR concentration 270 nM)
# Summary of the method: as §1
# [12] = system: RARg:RXRa (NR concentration 270 nM, RXRa partner concentration 90 nM)
# Summary of the method: as §1
# [13] = system: RARg homodimer (NR concentration 270 nM)
# Summary of the method: as §1
# [14] = system: RXRa DBDmut IVT, anti-RXR (DBD mutation: RXRa K156A/R161A, NR concentration 90 nM)
# Summary of the method: as §1
# [15] = system: RXRa homodimer (NR concentration 180 nM)
# Summary of the method: as §1
# [16] = system: THRa:RXRa (NR concentration 90 nM, RXRa partner concentration 90 nM)
# Summary of the method: as §1
# [17] = system: THRa homodimer (NR concentration 90 nM)
# Summary of the method: as §1
# [18] = system: VDR homodimer (NR concentration 270 nM)
# Summary of the method: as §1
Sequence,PBM binding z-score [1],PBM binding z-score [2],PBM binding z-score [3],PBM binding z-score [4],PBM binding z-score [5],PBM binding z-score [6],PBM binding z-score [7],PBM binding z-score [8],PBM binding z-score [9],PBM binding z-score [10],PBM binding z-score [11],PBM binding z-score [12],PBM binding z-score [13],PBM binding z-score [14],PBM binding z-score [15],PBM binding z-score [16],PBM binding z-score [17],PBM binding z-score [18]
CCAGACAGGTGAAAGGTAACTCGGTCTGGTACGC,2.3,2.9,-0.38,-1.24,0.981,0.75,-0.111,1.77,0.392,1.2,0.705,1.23,0.639,-0.242,2.27,0.879,0.0486,-0.126
TGAATGAGGTTAAAGATTAGGGAACGTGGCGTCG,2,2.99,1.53,0.276,0.705,1.33,0.337,1.98,0.424,1.97,0.481,1.91,1.29,1.09,2.89,2.37,0.417,0.533
GCAGACAGGTGTAACGCAGGTAACTCAGGGTGGC,-0.561,-0.366,-0.91,-1.52,-1.12,-0.578,-1.01,-0.502,-1.69,-0.603,-0.771,-0.375,-0.631,-0.861,-0.21,0.816,-0.935,-0.598
CCAGACAGGTGAAAGGAAACTCAGTCTGGTACGC,1.07,0.474,-0.232,-0.58,0.283,-0.274,-0.261,0.0734,-0.148,0.522,-0.0541,0.0543,0.198,-0.167,0.41,-0.104,-0.669,-0.334
CCTAGCAGGCCAGGGTCACTCAAGCATTTCGCTT,0.393,0.98,-0.961,-1.38,1.04,2.63,-0.595,3.17,-0.537,2.73,2.82,3.21,2.84,0.493,3.9,2.92,1.2,1.25
CCTACTGGGCCAAAGGGCATTGATTCCAATGCTC,4.36,5.09,0.51,-0.625,1.09,0.249,-0.593,0.757,-0.681,1.59,1.16,1.06,0.727,-0.785,0.895,0.159,-0.934,-0.17
CGTCCAAGGTTAAAGGTCAGTGAAGAGATGACGG,1.93,4.19,0.18,0.148,3.37,5.79,0.975,7.42,1.36,5.01,4.52,6.38,5.4,2.09,8.31,3.84,0.929,1.46
ACAGACAGGTGATGTAGGTAACTCAGGCTATCAT,1.26,2.15,0.582,0.742,-0.119,-0.31,0.148,-0.0493,0.492,0.149,0.224,0.333,0.539,-0.0727,0.19,0.566,-0.00745,-0.512
GCATATAGGTAATACAAGGTAAAAGTCCGATTGT,3.98,2.51,0.397,1.1,0.166,0.0106,-0.11,0.364,0.741,-0.207,-0.415,0.25,0.58,0.137,0.294,3.49,0.0793,-0.0351
CCTCGGAGGAAAGAAGGTCAGAGCTGTCCGCTTT,0.673,0.86,-2.12,-1.68,1.32,1.16,-0.583,1.95,0.0336,2.27,2.71,1.88,1.67,0.0436,1.44,1.93,-0.547,0.00914
CCTCGGAGGACAGAAGTTCAGAGCTGTCCGCTTT,-0.783,-0.951,-1.61,-1.82,-0.0548,0.556,-0.104,-0.223,-0.677,1.59,1.88,1.28,1.36,0.706,-0.0645,0.325,-0.73,0.521
CCTAGTTGGTCACGAGGTCACACACCGGATATGA,3.54,5.42,0.987,1.28,2.99,4.79,1.97,4.87,1.29,4.14,4.65,5.36,4.66,1.84,5.19,4.43,4.41,3.84
GCTAGTTGGCCAGTAAAAGGTCACACACCGGTCG,0.354,1.78,-0.104,-0.574,3.08,4.62,0.59,5.25,0.379,4.07,5.19,5.15,4.08,0.252,5.46,3.55,1.33,1.49
ACCATTAGTTGAGACGAGGGCAACCGATAGGTTG,0.237,0.503,0.491,-0.276,0.403,1.5,0.41,1.48,-0.14,1.18,1.3,0.676,0.629,0.383,0.669,2.63,0.525,1.04
TCCTGTAGATCAACAGGAGGTTAAGAAAGATCGA,0.771,0.245,-0.0559,0.308,0.0427,0.654,-0.17,1.02,-0.715,0.535,0.374,0.894,0.158,-0.0672,0.88,0.931,-0.958,-0.104
